The values that follow come from PubChem BioAssay (Tox21).

SMILES strings stand for the structures. Values without a mark were called inactive. Results filed as inconclusive are left out. Calls of active or inactive are those of the source. Unless noted, calls follow the shape of the dose curve; as a rule, active = well fitted curve in the direction sought with a large enough effect in the repeat runs; inconclusive = weak or mixed curves; inactive = no such curve, though single readings can be large; an effect the other way counts as inactive or inconclusive.

Assay [1] can be described thus: qHTS assay to identify small molecule agonists of the TGF-beta/Smad signaling pathway - cell viability counter screen (AID 1346829). Also: top concentration of the series differs between compounds; nearly all actives have a fitted effect of over 45% in size. A digest of the protocol:
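Here the cytotoxicity of library compounds is measured in SBE-bla HEK 293T cells treated for 5 hr, using CellTiter-Glo added to wells already read for the beta-lactamase reporter.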

Assay [2] in a line: qHTS assay to identify small molecule agonists of the TGF-beta/Smad signaling pathway (AID 1346859; active = well fitted activation curve with a large enough effect in the signal ratio in the repeat runs, not every such curve was filed as active; the % refers to the signal ratio; also: series mostly up to about 77 µM). A digest of the protocol: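 Stable Smad binding element-beta-lactamase HEK 293T cells; 5 hr compound exposure at 37 C under 5% CO2; 2 hr room-temperature substrate step; fluorescence excited at 405 nm, collected at 460 nm and 530 nm.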
For assay [3], the target named is Thyrotropin-releasing hormone receptor (Homo sapiens) (UniProt P34981). Nature of the assay: qHTS assay to identify small molecule antagonists of the thyrotropin-releasing hormone receptor (TRHR) signaling pathway (AID 1346877; active = well fitted inhibition curve with a large enough effect in the repeat runs, not every such curve was filed as active; also: series mostly up to about 51 µM). The method, boiled down: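 Antagonism is measured as suppression of the calcium response to 1 nM TRH in TRHR-HEK293 cells that have been dye-loaded for 2 h at 37 °C after overnight plating. Each compound is tested at 15 concentrations in triplicate.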

A short description of assay [4]: Caspase-3/7 induction in HepG2 cells by small molecules, qHTS assay (AID 1346978). Also: nearly all actives have a fitted effect of over 15% in size. The method, boiled down:
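Wild-type HepG2 cells, 2,000/well, settled 5 hr at 37 C and 5% CO2, then compound-treated for 17 hr; caspase-3/7 activity read by luminescent Caspase-Glo 3/7 after 30 min at room temperature.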

Assay [5] in a line: Caspase-3/7 induction in CHO-K1 cells by small molecules, qHTS cell viability counter screen (AID 1346979). Also: nearly all actives have a fitted effect of over 35% in size. A digest of the protocol:
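To flag cytotoxic compounds, treated CHO-K1 wild-type cells were given CellTiter-Fluor at 16hr and read fluorescently after 1hr at 37C; the caspase-3/7 luminescence was measured in these same wells.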

The nature of assay [6]: Caspase-3/7 induction in CHO-K1 cells by small molecules, qHTS assay (AID 1346980). Also: nearly all actives have a fitted effect of over 15% in size. A digest of the protocol:
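Wild-type CHO-K1 cells exposed to compounds for 17hr at 37 C, 5% CO2. Caspase-3/7 activity then measured by Caspase-Glo 3/7 luminescence after 30min at room temperature.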

Assay [7] can be described thus: Caspase-3/7 induction in HepG2 cells by small molecules, qHTS cell viability counter screen (AID 1346981). Also: series mostly up to about 92 µM; nearly all actives have a fitted effect of over 30% in size. A digest of the protocol:
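Cell viability is measured as a cytotoxicity counter screen alongside the Caspase-Glo 3/7 readout in identical wells. Wild-type HepG2 cells are treated with test compounds for 16 hr at 37 C before CellTiter-Fluor addition and a 1-hr incubation.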

Assay [8] concerns the target Nuclear receptor subfamily 1 group I member 2 (Homo sapiens) (UniProt O75469). Nature of the assay: Human pregnane X receptor (PXR) small molecule agonists, qHTS assay (AID 1346982). Also: nearly all actives have a fitted effect of over 35% in size. The method, boiled down: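 Cells: HepG2 stably carrying PXR-Luc. Medium held 5% charcoal-stripped FBS. Compounds in DMSO added after 5 hr plating, incubated 24 hr, then luminescence quantified with ONE-Glo.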

The target of assay [9] is Cytochrome P450 2D6 (Homo sapiens) (UniProt P10635). Nature of the assay: Cytochrome P450 Family 2 Subfamily D Member 6 (CYP2D6) small molecule antagonists: luciferase reporter qHTS assay (AID 1671196). Also: nearly all actives have a fitted effect of over 50% in size. Also: potency is read from the fitted curve at half-maximal effect. As to activity change, negative = inhibition: series mostly up to about 120 µM. A digest of the protocol: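 Enzyme and proluciferin substrate were first combined with test chemical for 10 min at room temperature. Adding NADPH regeneration solution started a 1 h reaction, stopped with luciferin detection reagent and read by luminescence 20 min later.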

Assay [10] addresses Cytochrome P450 2C9 (Homo sapiens) (UniProt P11712). Nature of the assay: Cytochrome P450 Family 2 Subfamily C Member 9 (CYP2C9) small molecule antagonists: luciferase reporter qHTS assay (AID 1671198). Also: nearly all actives have a fitted effect of over 50% in size. Also: potency is read from the fitted curve at half-maximal effect. As to activity change, negative = inhibition: series mostly up to about 120 µM. The method, boiled down:
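P450-Glo proluciferin substrate with CYP2C9 enzyme; 10 min RT preincubation, then NADPH regeneration 1 h at 37C; luciferin detection reagent 20 min RT, luminescence in relative luminescence units.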

For assay [11], the target named is Cytochrome P450 1A2 (Homo sapiens) (UniProt P05177). Nature of the assay: Cytochrome P450 Family 1 Subfamily A Member 2 (CYP1A2) small molecule antagonists: luciferase reporter qHTS assay (AID 1671199). Also: series mostly up to about 120 µM; nearly all actives have a fitted effect of over 50% in size. A digest of the protocol:
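Compounds were incubated with CYP1A2 and a luminogenic proluciferin substrate for 10 min at room temperature before the reaction was started with NADPH regeneration solution. After 1 h, detection reagent was added and light output, proportional to CYP activity, was recorded.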

Assay [12] has as its target Voltage-gated inwardly rectifying potassium channel KCNH2 (Homo sapiens) (UniProt Q12809). Nature of the assay: Human Ether-a-go-go-Related Gene (hERG) channel small molecule antagonists: fluorescence cell-based qHTS assay (AID 1671200).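 Also: hERG-expressing U2OS cells given a thallium stimulus after FluxOR II dye loading; series mostly up to about 77 µM; nearly all actives have a fitted effect of over 50% in size.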 The method, boiled down:
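Measured: Tl+ flux via fluorescence (480/540 nm) in hERG-expressing U2OS cells after 1 h dye loading at room temperature.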

In assay [13] the target is Thyrotropin-releasing hormone receptor (Homo sapiens) (UniProt P34981). Nature of the assay: qHTS assay to identify small molecule agonists of the thyrotropin-releasing hormone receptor (TRHR) signaling pathway (AID 1346891; calls by dose curve;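 also: HEK293 cells expressing TRHR with calcium dye readout; series mostly up to about 58 µM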). A digest of the protocol: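 In 1536-format, 1500 TRHR-Hek293 cells per well grew 18 h, took up calcium dye for 2 h at 37 °C, received compound, and were read kinetically; 15-point titrations, triplicates.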

Assay [14] can be described thus: Human pregnane X receptor (PXR) small molecule agonists, qHTS cell viability counter screen (AID 1346977). Also: nearly all actives have a fitted effect of over 50% in size. The method, boiled down: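 Readout is CellTiter-Fluor fluorescence from PXR-Luc HepG2 cells. Plated cells rested 5hr, then were treated with compounds for 24hr at 37C and 5% CO2, with reagent present during the last hour.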
Assay [15] has as its target Nuclear receptor subfamily 1 group I member 2 (Rattus norvegicus) (UniProt Q9R1A7). Nature of the assay: Rat pregnane X receptor (rPXR) activation by small molecules, qHTS assay (AID 1346983). Also: nearly all actives have a fitted effect of over 20% in size. To be noted: rPXR luciferase reporter cells, One-Glo luminescence, 24 h; stronger effect = higher value. A digest of the protocol: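 Cell-based rPXR activation assay: rPXR cells, 2,000 per well, rested 5hr at 37 C, then exposed to compounds in DMSO for 24 hr at 37 C. Luciferase activity read by One-Glo luminescence after 30 min at room temperature.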

Assay [16] has as its target Nuclear receptor subfamily 1 group I member 2 (Homo sapiens) (UniProt O75469). Nature of the assay: CYP3A4 induction through human pregnane X receptor (PXR) by small molecules, qHTS assay (AID 1346984). Also: nearly all actives have a fitted effect of over 40% in size. A digest of the protocol:
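Quantitative HTS in DPX-2 cells, i.e. HepG2 transfected with PXR response element and CYP3A4-promoter luciferase. Compounds in DMSO incubated 24hr at 37C; then P450-Glo CYP3A4 substrate, 3uM final, 3hr; One-Glo luminescence.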

For assay [17] the target is unchanged. Nature of the assay: Human pregnane X receptor (PXR) activation by small molecules, qHTS assay (AID 1346985). Also: nearly all actives have a fitted effect of over 40% in size. A digest of the protocol: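 DPX-2 cells (HepG2 co-transfected with a PXR response element and a CYP3A4-promoter luciferase construct) were seeded at 2,000 per well, rested 5 hr at 37C, then exposed to DMSO-dissolved compounds for 24 hr. Activation was read as luciferase luminescence.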

Assay [18] deals with Cytochrome P450 3A4 (Homo sapiens) (UniProt P08684). Nature of the assay: Cytochrome P450 Family 3 Subfamily A Member 4 (CYP3A4) small molecule antagonists: luciferase reporter qHTS assay (AID 1671201). A digest of the protocol: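 Setup: enzyme-substrate mix, compound pin transfer, 10 min RT. Reaction: NADPH regeneration solution, 1 h RT. Readout: detection reagent stops turnover, luminescence measured after 20 min, expressed in relative luminescence units.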

For assay [19], the target named is Cytochrome P450 2C19 (Homo sapiens) (UniProt P33261). Nature of the assay: Cytochrome P450 Family 2 Subfamily C Member 19 (CYP2C19) small molecule antagonists: luciferase reporter qHTS assay (AID 1671197). Also: series mostly up to about 120 µM; nearly all actives have a fitted effect of over 65% in size. The method, boiled down:
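Light output is proportional to CYP2C19 activity: proluciferin substrate is converted to luciferin, then detected by a luciferin detection reagent that also stops the 1 h, 37C NADPH-driven reaction. Ketoconazole serves as positive control.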
% is scaled to controls: 0 for no effect and ±100 for the full control effect.

Nuclear receptor subfamily 1 group I member 2 (Homo sapiens), sequence (O75469 whole entry, looked up): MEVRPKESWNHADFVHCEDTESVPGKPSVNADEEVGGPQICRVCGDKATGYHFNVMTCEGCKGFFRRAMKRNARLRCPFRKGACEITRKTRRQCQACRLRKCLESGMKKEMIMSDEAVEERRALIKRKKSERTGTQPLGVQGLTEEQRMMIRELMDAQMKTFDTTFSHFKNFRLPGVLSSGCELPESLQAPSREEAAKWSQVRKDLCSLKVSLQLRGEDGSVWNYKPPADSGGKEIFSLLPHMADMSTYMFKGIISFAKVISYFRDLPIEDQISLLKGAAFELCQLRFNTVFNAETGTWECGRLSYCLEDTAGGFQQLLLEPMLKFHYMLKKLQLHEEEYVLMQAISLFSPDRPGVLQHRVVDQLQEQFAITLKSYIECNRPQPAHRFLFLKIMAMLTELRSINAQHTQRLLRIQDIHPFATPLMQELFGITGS
Cytochrome P450 2D6 (Homo sapiens), sequence (P10635 whole entry, looked up): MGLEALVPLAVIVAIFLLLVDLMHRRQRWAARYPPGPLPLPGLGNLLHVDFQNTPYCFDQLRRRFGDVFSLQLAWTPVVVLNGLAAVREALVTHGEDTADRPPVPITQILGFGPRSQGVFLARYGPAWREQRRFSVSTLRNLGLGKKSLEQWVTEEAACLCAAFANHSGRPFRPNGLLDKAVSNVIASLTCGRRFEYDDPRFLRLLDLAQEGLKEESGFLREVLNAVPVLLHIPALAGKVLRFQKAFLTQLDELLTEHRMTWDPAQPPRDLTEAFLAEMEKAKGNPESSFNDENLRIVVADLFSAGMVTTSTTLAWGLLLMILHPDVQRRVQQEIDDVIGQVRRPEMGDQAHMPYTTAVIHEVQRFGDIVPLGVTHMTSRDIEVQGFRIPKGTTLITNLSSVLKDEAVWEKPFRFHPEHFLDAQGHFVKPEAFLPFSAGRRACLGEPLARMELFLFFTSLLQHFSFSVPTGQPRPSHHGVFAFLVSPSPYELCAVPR
Cytochrome P450 1A2 (Homo sapiens), sequence (P05177 whole entry, looked up): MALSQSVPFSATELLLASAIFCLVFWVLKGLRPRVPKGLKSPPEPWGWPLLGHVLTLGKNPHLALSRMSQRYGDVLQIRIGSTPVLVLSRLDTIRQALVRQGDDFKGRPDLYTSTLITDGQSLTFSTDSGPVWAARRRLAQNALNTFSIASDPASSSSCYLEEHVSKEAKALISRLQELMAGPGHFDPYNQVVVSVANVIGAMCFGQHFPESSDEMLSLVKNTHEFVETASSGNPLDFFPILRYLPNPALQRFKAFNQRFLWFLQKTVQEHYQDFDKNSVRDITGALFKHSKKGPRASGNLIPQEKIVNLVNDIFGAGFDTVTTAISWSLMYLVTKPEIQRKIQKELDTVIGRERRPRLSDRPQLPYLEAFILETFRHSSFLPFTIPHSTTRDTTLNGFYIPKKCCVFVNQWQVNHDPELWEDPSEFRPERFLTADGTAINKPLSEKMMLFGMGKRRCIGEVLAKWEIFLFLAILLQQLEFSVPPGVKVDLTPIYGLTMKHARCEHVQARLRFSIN
Cytochrome P450 2C19 (Homo sapiens), sequence (P33261 whole entry, looked up): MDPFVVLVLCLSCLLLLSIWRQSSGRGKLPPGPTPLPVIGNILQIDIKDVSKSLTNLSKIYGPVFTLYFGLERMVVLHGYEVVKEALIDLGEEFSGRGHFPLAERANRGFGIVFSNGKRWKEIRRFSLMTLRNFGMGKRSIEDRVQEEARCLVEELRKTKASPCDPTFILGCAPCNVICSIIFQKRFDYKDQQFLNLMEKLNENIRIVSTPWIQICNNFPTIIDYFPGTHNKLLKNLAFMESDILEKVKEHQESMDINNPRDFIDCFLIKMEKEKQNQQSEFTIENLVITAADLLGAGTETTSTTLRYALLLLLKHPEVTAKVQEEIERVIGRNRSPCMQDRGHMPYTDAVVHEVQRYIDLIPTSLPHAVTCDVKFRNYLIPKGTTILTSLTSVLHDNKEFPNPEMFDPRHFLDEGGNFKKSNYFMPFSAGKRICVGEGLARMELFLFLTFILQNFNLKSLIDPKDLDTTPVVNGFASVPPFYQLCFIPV
Voltage-gated inwardly rectifying potassium channel KCNH2 (Homo sapiens), sequence (Q12809 whole entry, looked up): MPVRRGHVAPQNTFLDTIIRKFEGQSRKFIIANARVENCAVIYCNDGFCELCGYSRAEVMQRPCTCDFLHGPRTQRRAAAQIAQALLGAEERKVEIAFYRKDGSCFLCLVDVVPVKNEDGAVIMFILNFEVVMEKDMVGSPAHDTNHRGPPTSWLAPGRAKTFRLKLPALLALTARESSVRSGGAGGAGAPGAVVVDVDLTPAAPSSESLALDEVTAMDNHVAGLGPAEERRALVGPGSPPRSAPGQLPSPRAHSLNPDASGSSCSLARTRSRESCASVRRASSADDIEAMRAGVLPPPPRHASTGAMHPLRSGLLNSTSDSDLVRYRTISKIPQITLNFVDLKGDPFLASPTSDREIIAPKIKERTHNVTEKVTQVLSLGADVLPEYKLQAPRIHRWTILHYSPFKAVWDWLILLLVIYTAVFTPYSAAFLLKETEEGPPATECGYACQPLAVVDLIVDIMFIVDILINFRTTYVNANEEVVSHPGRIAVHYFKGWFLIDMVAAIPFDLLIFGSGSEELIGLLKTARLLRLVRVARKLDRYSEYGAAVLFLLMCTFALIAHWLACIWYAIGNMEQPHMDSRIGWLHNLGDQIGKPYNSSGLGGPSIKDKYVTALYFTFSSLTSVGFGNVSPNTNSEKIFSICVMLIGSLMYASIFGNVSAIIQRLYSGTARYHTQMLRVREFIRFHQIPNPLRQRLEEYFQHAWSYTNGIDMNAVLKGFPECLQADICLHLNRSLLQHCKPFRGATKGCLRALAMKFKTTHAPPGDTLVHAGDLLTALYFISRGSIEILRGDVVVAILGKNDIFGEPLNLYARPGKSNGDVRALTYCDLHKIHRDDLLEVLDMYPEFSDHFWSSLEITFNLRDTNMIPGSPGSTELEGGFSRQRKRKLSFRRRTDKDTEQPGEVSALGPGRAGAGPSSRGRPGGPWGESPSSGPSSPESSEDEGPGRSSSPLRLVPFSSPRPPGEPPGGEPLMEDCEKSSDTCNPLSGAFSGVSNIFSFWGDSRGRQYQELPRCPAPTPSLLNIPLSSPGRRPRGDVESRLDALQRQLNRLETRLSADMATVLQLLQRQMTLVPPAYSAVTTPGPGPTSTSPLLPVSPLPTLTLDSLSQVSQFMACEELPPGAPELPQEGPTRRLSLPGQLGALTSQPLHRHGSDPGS
Cytochrome P450 2C9 (Homo sapiens), sequence (P11712 whole entry, looked up): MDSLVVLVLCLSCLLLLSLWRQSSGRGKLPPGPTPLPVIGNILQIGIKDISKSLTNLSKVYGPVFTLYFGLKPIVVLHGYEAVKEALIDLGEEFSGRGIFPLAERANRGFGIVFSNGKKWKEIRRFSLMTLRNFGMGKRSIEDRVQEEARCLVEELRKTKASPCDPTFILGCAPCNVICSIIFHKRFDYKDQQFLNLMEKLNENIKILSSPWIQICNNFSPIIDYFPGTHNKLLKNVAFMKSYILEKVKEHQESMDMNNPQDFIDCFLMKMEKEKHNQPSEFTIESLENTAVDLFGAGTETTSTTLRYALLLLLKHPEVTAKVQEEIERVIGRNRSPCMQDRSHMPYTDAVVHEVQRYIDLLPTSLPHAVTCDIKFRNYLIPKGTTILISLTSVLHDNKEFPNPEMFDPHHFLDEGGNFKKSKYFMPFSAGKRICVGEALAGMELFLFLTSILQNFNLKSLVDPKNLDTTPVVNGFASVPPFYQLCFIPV
Cytochrome P450 3A4 (Homo sapiens), sequence (P08684 whole entry, looked up): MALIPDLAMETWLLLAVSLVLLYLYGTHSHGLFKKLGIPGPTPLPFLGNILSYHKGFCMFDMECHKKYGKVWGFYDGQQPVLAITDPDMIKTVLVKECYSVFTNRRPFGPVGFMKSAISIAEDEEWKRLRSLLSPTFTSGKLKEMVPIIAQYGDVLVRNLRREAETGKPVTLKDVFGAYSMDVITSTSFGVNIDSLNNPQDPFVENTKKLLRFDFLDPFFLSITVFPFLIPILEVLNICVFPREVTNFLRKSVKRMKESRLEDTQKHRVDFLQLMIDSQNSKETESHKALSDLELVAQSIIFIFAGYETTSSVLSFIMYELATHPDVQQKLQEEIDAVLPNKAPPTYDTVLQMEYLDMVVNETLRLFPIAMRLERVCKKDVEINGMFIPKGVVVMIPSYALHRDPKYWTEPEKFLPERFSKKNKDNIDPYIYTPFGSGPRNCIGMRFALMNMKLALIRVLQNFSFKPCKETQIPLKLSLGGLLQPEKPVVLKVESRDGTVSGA
Thyrotropin-releasing hormone receptor (Homo sapiens), sequence (P34981 whole entry, looked up): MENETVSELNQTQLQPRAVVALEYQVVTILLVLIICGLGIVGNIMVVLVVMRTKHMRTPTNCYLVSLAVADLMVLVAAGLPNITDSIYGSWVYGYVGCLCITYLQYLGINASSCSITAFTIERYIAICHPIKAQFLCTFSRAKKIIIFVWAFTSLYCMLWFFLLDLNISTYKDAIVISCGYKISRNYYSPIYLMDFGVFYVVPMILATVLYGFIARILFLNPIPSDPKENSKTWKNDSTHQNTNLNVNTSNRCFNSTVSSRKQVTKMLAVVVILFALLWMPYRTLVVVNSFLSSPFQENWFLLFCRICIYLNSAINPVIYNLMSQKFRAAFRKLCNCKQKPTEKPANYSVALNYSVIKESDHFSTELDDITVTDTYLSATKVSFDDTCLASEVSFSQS
Nuclear receptor subfamily 1 group I member 2 (Rattus norvegicus), sequence (Q9R1A7 whole entry, looked up): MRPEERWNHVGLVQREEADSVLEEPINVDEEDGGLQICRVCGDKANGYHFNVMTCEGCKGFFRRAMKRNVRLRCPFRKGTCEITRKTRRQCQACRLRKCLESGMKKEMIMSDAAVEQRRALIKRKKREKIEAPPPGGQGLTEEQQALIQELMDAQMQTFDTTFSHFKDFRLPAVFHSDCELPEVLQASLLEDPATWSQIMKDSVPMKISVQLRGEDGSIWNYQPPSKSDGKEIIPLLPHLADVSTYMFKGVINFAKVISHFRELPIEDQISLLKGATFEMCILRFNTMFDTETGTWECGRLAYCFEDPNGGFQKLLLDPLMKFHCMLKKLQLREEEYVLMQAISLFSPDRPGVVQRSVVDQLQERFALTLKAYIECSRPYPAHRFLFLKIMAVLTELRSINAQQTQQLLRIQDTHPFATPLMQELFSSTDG

Take `CC1(C)CC(OC(=O)CCCCCCCCC(=O)OC2CC(C)(C)NC(C)(C)C2)CC(C)(C)N1`: the activity change, negative = cytotoxicity in assay [1] was 11.9% [at 15.8 µM]; in assay [5] it was -1.35% [at 19 µM]; in assay [7] it was -0.861% [at 19 µM]. Further, the activation in assay [2] is 0.453% [at 15.8 µM]; in assay [8], 26.4% [at 19 µM]. In addition, the activity, negative = inhibition in [3] is 0.698% [at 10.5 µM]. The caspase activation in assay [4] is 0.485% [at 19 µM]. The caspase-3/7 activation in [6] is -0.118% [at 19 µM]. Further, the activity change, negative = inhibition in assay [9] is -17.8% [at 23.6 µM]; in assay [10], -10.9% [at 23.6 µM]; in assay [11], -5.32% [at 23.6 µM]; in [12], -0.993% [at 15.8 µM].
Consider `CN(C)CCOC(=O)C(c1ccccc1)C1(O)CCCC1` (stereo unspecified), for which the result in [1], in assay [2], in assay [13], in assay [14], in assay [4] and in assay [6] was inactive. In addition, the outcome in assay [7] was inactive. For the same compound, the Potency entry in assay [5], in assay [8], in assay [16], in [17], in assay [10] and in assay [11] was “inactive” in each case. Also, the Potency entry in assay [12] and in [18] was “inactive” each time. Besides, the max activation in [15] is 3.01%.
On to `N[C@@H](CSCCCO)C(=O)O`, for which the activity change, negative = cytotoxicity was 6.47% [at 15.8 µM] in assay [1] and -2.1% [at 19 µM] in [7]. In addition, the figures for the activation in assay [2] and in assay [8] were 6.83% [at 15.8 µM] and -4.99% [at 19 µM], respectively. Further, in assay [3], the activity, negative = inhibition was -0.484% [at 10.5 µM]. Besides, in assay [4], the caspase activation is -0.396% [at 19 µM]. Moreover, in assay [6], the caspase-3/7 activation was 0.125% [at 19 µM]. The max activation in assay [15] was -2.52%. Also, the Potency result in assay [16] and in [17] was “inactive” throughout. In addition, the activity change, negative = inhibition in assay [9] is -4.36% [at 23.6 µM]; in assay [19], 3.16% [at 23.6 µM]; in assay [10], 4.77% [at 23.6 µM]; in assay [11], 12.2% [at 23.6 µM]; in assay [18] it was 15.6% [at 23.6 µM].
As for `Cc1cccc(Cl)c1`, the compound was called inactive in [1], in assay [2], in assay [13], in assay [14], in assay [4] and in [6]. Further, the outcome in assay [7] was inactive. The Potency entry in assay [5], in assay [8], in [9], in assay [19], in assay [10] and in assay [11] was “inactive” each time. Also, the Potency entry in [18] was “inactive”.
For the compound `Cc1ccc(C(=O)O)cc1[N+](=O)[O-]`, the result in assay [1], in assay [2], in [3], in assay [4], in assay [6] and in assay [7] was inactive. Besides, the Potency entry in [5], in [8], in [9], in assay [19], in assay [10] and in assay [12] was “inactive” in each case. For the same compound, the Potency result in [18] was “inactive”.
As for `CC(Oc1cc(Cl)ccc1Cl)C(=O)O` (stereo unspecified), the outcome in [1], in assay [2], in assay [3], in [14], in assay [4] and in assay [6] was inactive. In addition, the Potency result in [8], in assay [9], in assay [19], in assay [11] and in [12] was “inactive” each time. In addition, the Potency in assay [10] is 71 µM (active).
With `CCCCOC(=O)C(C)O` (stereo unspecified), the compound was called inactive in [1], in [2], in assay [3], in [14], in assay [4] and in assay [7]. Besides, the Potency result in [8], in assay [9], in [10], in [11], in [12] and in [18] was “inactive” in each case.
Consider `Cc1ccccc1C(N)=O`, for which the outcome in assay [1], in assay [2], in [13], in assay [14], in assay [4] and in [6] was inactive. Also, the compound was called inactive in [7]. Besides, the Potency entry in [5], in assay [8], in assay [10] and in assay [18] was “inactive” each time. Besides, the Potency in assay [9] is 56.3 µM (active).
